Compound activity from PubChem BioAssay.
IMPase inh = cell-permeable inhibitors of inositol monophosphatase (IMPase); inhibition (IP1 accumulation), % at 46.1 µM; CHO-M1 cells, IP1 accumulation, HTRF TR-FRET ratio; AID 901; 120,000 tested, under 10 active; P97697; active = well fitted curve in the direction sought with a large enough effect in the signal ratio, not every such curve was filed as active; inconclusive = small, poorly fitted or top-dose-only effect, or a change in a side signal; inactive = no such curve, though single readings can be large or run the other way; the % refers to the signal ratio;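 also: cells stimulated with carbachol in lithium chloride buffer; plate controls were DMSO basal wells for no effect and reference inhibitor wells for full effect; higher means more IMPase inhibition seen as more IP1 and lower FRET ratio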
Target sequence (P97697 whole entry, looked up): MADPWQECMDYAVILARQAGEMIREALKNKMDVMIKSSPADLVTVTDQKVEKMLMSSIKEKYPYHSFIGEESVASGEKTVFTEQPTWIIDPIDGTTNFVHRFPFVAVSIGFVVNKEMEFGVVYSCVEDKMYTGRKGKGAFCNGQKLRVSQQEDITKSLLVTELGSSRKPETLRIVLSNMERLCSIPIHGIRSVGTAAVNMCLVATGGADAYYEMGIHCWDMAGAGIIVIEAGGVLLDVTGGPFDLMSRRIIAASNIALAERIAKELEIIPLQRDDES
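CHO-M1 cells (CHO stably expressing M1 receptor), compound up to 46 uM final, stimulated with carbachol (50 uM as added) in buffer with 50mM LiCl, pH 7.4, 30 min at 37C. Cytosolic IP1 read by TR-FRET; AC50 from Hill fits.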
HTT aggregate = mutant huntingtin aggregation inhibition. PC12 HttQ103-GFP aggregates, Acumen cytometry, 40 h. Potency, µM (top dose mostly 46.1 µM), without a hit: top-dose activity change, negative = inhibition, actives largely listed as inhibitors. hit rate 1.1% among 220,000. AID 1688; also: potency is read from the fitted curve at half-maximal effect; % is scaled to controls: 0 for no effect and ±100 for the full control effect; nearly all actives have a fitted effect of over 60% in size
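Compounds (qHTS titration) were added to PC12 cells expressing an ecdysone-driven HTT exon 1 Q103–GFP fusion after induction with 100 nM tebufenozide. Aggregate formation was measured as GFP objects in cell lysates.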
ALDH1A1 block = blocks purified human ALDH1A1 activity; hit rate 7.3% among 220,000; P00352; Potency, µM (series often up to 75.3 µM), for inactives: top-dose activity, negative = inhibition, usual class: inhibitors; Purified ALDH1A1, NADH fluorescence, propionaldehyde substrate; active = well fitted inhibition curve with a large enough effect, not every such curve was filed as active; inconclusive = small, poorly fitted or top-dose-only effect, or another doubt; inactive = no such curve, though single readings can be large or run the other way;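 also: potency is read from the fitted curve at half-maximal effect; plate controls were no enzyme wells and a reference inhibitor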
IMPase Li cell = IMPase inhibition in cells with lithium potentiation | Potency, µM (series often up to 59.4 µM), for the others: top-dose activity, negative = IMPase inhibition, usual class: inhibitors | AID 1457 | hit rate 0.35% among 210,000 | CHO-M1 cells, IP1 TR-FRET (IP-One), carbachol + lithium;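 also: IP1 builds up when IMPase is blocked and the TR-FRET signal falls; potency is read from the fitted curve at half-maximal effect; plate controls were basal vehicle for no effect and high inhibitor control for full effect; nearly all actives have a fitted effect of over 50% in size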
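IP1 accumulation measured by competitive TR-FRET in lysed CHO-M1 cells after 30 min compound exposure at 37C, with a small lithium addition to potentiate weak responses. Hill-equation AC50 from ratio and donor-channel data.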
HPGD inh = blocks human HPGD enzyme activity. P15428. purified HPGD, NADH fluorescence kinetic, PGE2 substrate. Potency, µM, inactives show top-dose activity change, negative = inhibition, hits mostly inhibitors. hit rate 4.3% among 150,000. AID 894; active = well fitted inhibition curve with a large enough effect, not every such curve was filed as active; inconclusive = small, poorly fitted or top-dose-only effect, or another doubt; inactive = no such curve, though single readings can be large or run the other way; also: potency is read from the fitted curve at half-maximal effect; % is scaled to controls: 0 for no effect and ±100 for the full control effect
Target sequence (P15428 whole entry, looked up): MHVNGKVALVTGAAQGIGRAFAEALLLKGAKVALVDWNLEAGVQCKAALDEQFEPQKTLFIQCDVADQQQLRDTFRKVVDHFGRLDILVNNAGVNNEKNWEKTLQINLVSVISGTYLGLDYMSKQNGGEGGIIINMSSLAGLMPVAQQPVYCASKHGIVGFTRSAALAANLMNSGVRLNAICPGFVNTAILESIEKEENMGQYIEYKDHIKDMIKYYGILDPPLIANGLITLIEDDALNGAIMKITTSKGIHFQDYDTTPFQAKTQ
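NADH formation kinetics: reaction with 30 uM PGE2 and 1 mM NAD+ (final), 20 nM enzyme, Tris-HCl pH 8 with Tween 20, after 15 min compound preincubation at room temperature. Fluorescence change, last versus first of five reads.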
HTT ATP protect = cytoprotection in Huntington HTT-Q103 PC12 cell model; PC12 HTT-Q103 induced, cytoprotection, ATP luminescence, 40 h; hit rate 0.14% among 230,000; Potency, µM (highest dose often 56.4 µM), inactives show cytoprotection (ATP increase), usual class: activators; also: potency is read from the fitted curve at half-maximal effect; % of control where 0% means no effect; nearly all actives have a fitted effect of over 45% in size
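Stable PC12 Q103-GFP cells in serum-supplemented, phenol red-free DMEM; induction by tebufenozide at 100 nM final; compound dose series; cell viability quantified luminescently from ATP.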
An asterisk follows results filed as active; ? = inconclusive; · = no result given; [ ] = another dose, or the depositor's remark. Only some compounds are listed: those with a hit (about 9.4% of all), similar ones and a draw of the others. Unless noted, calls follow the shape of the dose curve; as a rule, active = well fitted curve in the direction sought with a large enough effect; inconclusive = small, poorly fitted or top-dose-only effect, or another doubt; inactive = no such curve, though single readings can be large; an effect the other way counts as inactive or inconclusive.

SMILES	IMPase inh	HTT aggregate	ALDH1A1 block	IMPase Li cell	HPGD inh	HTT ATP protect
Cc1cc(=O)[nH]c(SCC(=O)c2ccccc2)c1C#N	2.0	-24.3%	17.8µM*	2.5%[38.3 µM]	?	-12.7%
COCCOC(=O)C1=C(C)NC(=O)NC1/C=C/c1ccccc1 (stereo not drawn)	·	16.3%	-3.3%	8.4%	-8.0%	9.8%[10 µM]
O=C(NN=C1CCCC1)c1cccs1	·	-0.5%	33.5%	9.3%	?	7.8%[10 µM]
CCCN=C(C)C1=C(O)c2ccccc2C1=O	·	-11.0%	?	5.6%	-20.8%	·
O=C1C2C3C=CC(CO)(O3)C2C(=O)N1c1ccc(-c2ccccc2)cc1 (stereo not drawn)	-3.1	4.7%	0.126µM*	12.1%[38.3 µM]	1.41µM*	-39.9%
Cc1cc(C)nc(N/N=C/c2ccccc2)n1	2.5	-0.9%	10µM*	5.7%[38.3 µM]	14.1µM*	-9.5%
Cc1ccc(C2CC2C(=O)NNC(=S)Nc2ccc(Cl)cc2)cc1 (stereo not drawn)	-2.4	-9.7%	8.91µM*	5.3%	?	21.2%[10 µM]
CC(C)C(=O)N(c1ccc2oc(=O)sc2c1)S(=O)(=O)c1cccs1	-5.6	·	?	-11.8%[38.3 µM]	-25.9%	12.6µM*
COC(=O)[C@@]1(Cc2ccc(F)cc2)[C@H]2c3cc(C(=O)N4CCCC4)n(CCN4CNCC4=O)c3C[C@H]2CN1C(=O)c1ccccc1	·	·	-1.7%	-4.3%	-8.2%	13.4%
Cc1ccc(-c2noc(C3CCCN(S(=O)(=O)c4ccc(S(=O)(=O)N(C)C)cc4)C3)n2)o1 (stereo not drawn)	4.4	-13.8%	25.1µM*	37.3%[38.3 µM]	-12.3%	-6.9%
Cc1cc(C)c(O)c(-c2cc(C(=O)NCc3ccccc3)[nH]n2)c1	-1.5	-8.3%[1.84 µM]	?	46.1%[38.3 µM]	-13.3%	-26.2%
Cc1ccc(-c2nn(-c3ccccc3)cc2/C=N/NC(=O)CSc2nnc(C)n2-c2ccccc2)cc1	6.7	?	-2.0%	3.9%[38.3 µM]	-5.9%	-38.7%
CC1(C)Cc2nc3sc4c(SCC(=O)O)ncnc4c3cc2CO1	·	0.7%[9.22 µM]	·	·	·	-67.0%[10 µM]
COc1ccc2c(c1)O[C@H](c1ccc3c(c1)OCO3)[C@@H](OC(=O)NS(=O)(=O)c1ccc(F)cc1)C2=O	·	·	3.2%	9.3%	-6.9%	28.6%
O=S(=O)(c1ccccc1)N1CCC2(CC1)CN(c1ncccn1)C2	·	·	?	-9.1%	?	-30.6%
N#CC1=C(N)NC(SCC(=O)c2ccc(Cl)cc2)=C(C#N)C12CCCC2	1.5	?	28.2µM*	17.0%[38.3 µM]	?	10.9%
Cc1cc(C)cc(C(=O)NC(=S)Nc2ccc(Cc3ccncc3)cc2)c1	·	-9.2%	?	11.7%	-5.8%	-4.9%[10 µM]
COc1ccc(/C=N/Nc2nn3cnnc3c3ccccc23)cc1	·	-8.0%[9.22 µM]	·	·	·	-35.4%[10 µM]
Cc1cc(C)c(S(=O)(=O)Nc2ccc3oc4c(c3c2)CCCC4)cc1C	-12.0	·	·	·	·	·
COc1ccc(CCNC(=O)C2CCN(S(C)(=O)=O)CC2)cc1	2.6	-5.4%	15.8µM*	32.6%[38.3 µM]	-12.8%	-6.8%
CC(=O)c1ccc(NC(=S)N2c3ccccc3CC2C)cc1 (stereo not drawn)	·	-13.8%	25.1µM*	2.5%	·	-15.1%
CCn1c(C)nc2cc(C(=O)NNC(=S)NC(=O)c3ccccc3)ccc21	·	-23.3%	25.1µM*	1.7%	·	-1.2%
CCCCC(=O)/C=C/n1c(=S)oc2ccccc21	·	?	11.2µM*	0.2%	?	9.9%[10 µM]
